Source: PubChem (Buhrlage Lab, Dana-Farber Cancer Institute and Novartis Institutes for BioMedical Research (Cambridge, Mass))
The list is not random: actives were taken first. Their share in the collection is about 13%.
USP30 block: blocks human USP30 ubiquitin-rhodamine cleavage | Q70CQ3 | AID 1645860 | purified USP30, Ub-rhodamine cleavage fluorescence | 47,000 compounds, 5.3% hits | inhibition, % at 25 µM
OTUD3 inh: blocks human OTUD3 ubiquitin-rhodamine cleavage; purified OTUD3, Ub-rhodamine fluorescence, 2 h; Q5T2D3; inhibition, % at 25 µM; 47,000 compounds, 0.7% hits
Target sequence (Q5T2D3 whole entry, looked up): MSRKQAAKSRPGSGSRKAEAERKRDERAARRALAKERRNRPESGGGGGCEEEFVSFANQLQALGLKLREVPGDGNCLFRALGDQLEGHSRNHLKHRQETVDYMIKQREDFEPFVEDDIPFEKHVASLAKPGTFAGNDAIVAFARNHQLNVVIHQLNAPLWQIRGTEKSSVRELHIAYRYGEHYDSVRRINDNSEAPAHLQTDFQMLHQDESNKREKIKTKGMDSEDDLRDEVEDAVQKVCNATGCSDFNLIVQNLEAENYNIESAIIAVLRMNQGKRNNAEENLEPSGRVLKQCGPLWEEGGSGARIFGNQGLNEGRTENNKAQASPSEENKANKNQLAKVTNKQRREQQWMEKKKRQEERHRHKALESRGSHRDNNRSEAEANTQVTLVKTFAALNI
USP17 inh: blocks human USP17 ubiquitin-rhodamine cleavage; purified USP17, Ub-rhodamine cleavage fluorescence, 3 h; inhibition, % at 50 µM; 47,000 compounds, 6.5% hits; A8MUK1
USP28 inh: blocks human USP28 ubiquitin-rhodamine cleavage; 47,000 compounds, 3% hits; Q96RU2; purified USP28, Ub-rhodamine cleavage fluorescence, 30 min; inhibition, % at 25 µM
USP8 inh: inhibitors of human USP8 deubiquitinase. P40818. purified USP8, Ub-rhodamine cleavage fluorescence, 30 min. inhibition, % at 20 µM. 47,000 compounds, 4.2% hits
Numbers without * were called inactive; i = inactive; . = no result given. No stated cut-off is given here; in the data, active means inhibition above about 30%; inactive means the rest.

SMILES	USP30 block	OTUD3 inh	USP17 inh	USP28 inh	USP8 inh
Cc1nn(-c2cccc(C(F)(F)F)c2)c2c1C(c1ccccc1)N1C=C(Cl)C=C(Cl)C1=N2 (configuration not stated)	-88.2	-3.0	34.9*	-10.4	-106.2
COC(=O)c1ccc(NC(=O)/C=C/c2ccc(F)cc2)cc1	90.3*	14.5	85.8*	95.6*	96.0*
O=C(NC1CC1)c1nc(-c2ccc(N3CCCCC3)nc2)no1	19.3	0.0	-8.9	-0.2	1.1
O=C(NC1CCCCCC1)c1cccn1Cc1noc(C2CC2)n1	6.4	-1.5	-2.6	-5.8	-0.7
Cc1ccc(C(C)C)cc1OCCOCCN1CCNCC1	26.8	10.3	-11.4	59.5*	-76.8
Cc1cc2n(n1)CCC(=O)N2C(C)C(=O)NCc1ccccc1C (configuration not stated)	-1.6	0.7	.	-9.4	-1.3
CC(NC(=O)Cc1cc(-c2ccc(F)cc2)on1)c1ccccc1 (configuration not stated)	20.6	7.9	30.6*	5.5	13.4
CCc1cc(C(=O)N2CCN(c3ccccn3)CC2)nc2ccnn12	-0.1	2.1	1.0	-0.8	2.8
O=C(COC(=O)c1cc2c(s1)CCC2)c1ccc2[nH]c(=O)[nH]c2c1	2.1	36.0*	56.0*	65.6*	70.5*
CCC(=O)Nc1nc2ccc(NC(=O)Cc3ccc(OC)c(OC)c3)cc2s1	4.5	-3.2	35.6*	-3.8	-0.8
CCc1ccc(NC(=O)CSc2ccc(N3CCC(C(=O)NC4CC4)CC3)nn2)cc1	62.1*	38.0*	62.0*	67.0*	80.6*
O=C(Nc1ccc2c(c1)OCCO2)c1cc(CN2CCCC2)on1	-24.3	-9.0	-7.5	63.3*	-2.2
COc1cc(OC)c(NC(=O)c2cccc(-c3noc(C)n3)c2)cc1Cl	-6.2	-0.1	-0.8	-10.4	-2.3
Cc1c(C(=O)OCCOc2ccccc2)[nH]c2c1C(=O)CC(c1ccc(F)cc1)C2 (configuration not stated)	5.2	-14.3	-3.6	-11.1	6.6
Nc1c(-c2ccncc2)nsc1C(=O)NCc1cc(F)cc(F)c1	-5.1	2.6	-48.0	1.8	-107.0
O=C(c1ccc(N2CCc3ccccc32)nn1)N1CCc2ccccc21	1.4	-21.5	51.8*	-23.5	12.5
O=c1c2cc([N+](=O)[O-])ccc2nc(CN2CCN(c3ccccn3)CC2)n1-c1ccccc1F	60.9*	30.3*	22.2	24.7	-44.1
Cc1c(NC(=O)c2ccc(CN3CCOCC3)cc2)cccc1[N+](=O)[O-]	-13.7	-0.6	-14.2	-2.7	-81.0
COc1ccc(CCn2c(-c3ccccc3C)nc3c(c(=O)c4ccccc4n3C)c2=O)cc1	5.8	8.7	.	4.5	9.5
CNC(=O)Cn1cnc2c(c(C)c(C)n2-c2ccc(Cl)cc2)c1=O	-37.9	3.4	49.9*	0.1	0.3
O=C(/C=C/c1ccc2c(c1)OCO2)N1CCCc2ccccc21	45.6*	29.5	18.2	24.6	-5.3
c1ccc(-c2noc(-c3ccc(N4CCC5(CC4)OCCO5)nc3)n2)cc1	1.7	-1.2	-1.1	2.2	5.5
Cc1cc(O)c(C(c2cccc(Cl)c2)c2c(O)cc(C)n(C)c2=O)c(=O)n1C	5.6	-0.2	-0.6	-7.5	-12.0
COC(=O)c1cc(NC(=O)c2ccccc2)ccc1N1CCOCC1	-9.1	-7.3	-10.2	-1.3	-2.0
O=C1N(c2ccccc2)C2CS(=O)(=O)CC2N1c1ccc([N+](=O)[O-])cc1 (configuration not stated)	.	0.5	30.1*	.	-0.4
SMILES	USP30 block	OTUD3 inh	USP17 inh	USP28 inh	USP8 inh
COc1cc(O)c2c(c1)C(=O)c1cc3c(c(O)c1C2=O)C(OC1OC(C)C(OC)C(O)C1OC)C(OC)C(C)(O)C3=O (configuration not stated)	i	-148.6	-160.0	-202.4	-325.7
CCOC(=O)c1cc(C(C)=O)on1	-84.0	-2.0	0.2	-3.8	4.6
CCOC(=O)c1cccc(NC(=O)Cc2nc(-c3ccc(OC)cc3)no2)c1	-3.9	0.0	-8.8	7.5	8.8
C=C[C@]1(C)CC[C@]2(C)[C@@H](C1)[C@@H](O)C[C@H]1[C@]3(C)CCC[C@@]12OC3=O	-10.6	-2.6	-39.1	-7.1	0.0
O=C(CCCn1c(=O)c2ccccc2n(CC(=O)Nc2ccc(Br)cc2F)c1=O)NCc1ccccc1Cl	-14.5	11.5	40.7*	15.1	0.9
COc1ccc(C2/C(=C(\O)c3ccccc3)C(=O)C(=O)N2c2cccc(C(F)(F)F)c2)cc1 (configuration not stated)	33.3*	0.0	.	10.4	-86.9
Cc1ccc(C(=O)Nc2ncc3c(Cl)cccc3n2)cc1	33.4*	6.6	30.9*	23.7	15.9
COc1ccc(-c2nnc(Cc3nc(-c4ccc(C)cc4)no3)o2)cc1	-39.8	-15.1	-22.5	-7.1	-85.5
Cc1ccc2nc(CNc3cccc(Cl)c3)cc(=O)n2c1	-105.6	-7.8	30.5*	-0.5	28.7
COc1ccccc1C(=O)NC1=C(C(=O)c2ccccc2)N(Cc2ccccc2)S(=O)(=O)c2ccccc21	-92.9	-7.6	3.1	-6.1	2.7
COc1ccc(OC)c2c(C)cc(N3CC(C)CC(C)C3)nc12 (configuration not stated)	43.2*	30.5*	95.9*	53.8*	97.7*
O=C(/C=C/c1cccc([N+](=O)[O-])c1)N1CCc2ccccc21	-7.6	0.0	0.2	8.3	84.2*
COc1ccc(-c2cc3nc([C@H](C)NC(=O)Cc4cc(F)ccc4F)nn3cn2)cc1	36.6*	28.8	40.3*	22.4	13.9
O=C1CC(c2ccccc2)CC2=C1C(c1c[nH]c3ccccc13)N(C(=O)C1CC1)c1ccccc1N2 (configuration not stated)	-61.8	-12.5	10.8	-8.3	-20.3
O=C(Nc1cccc(S(=O)(=O)N2CCCC2)c1)c1ccc(OCc2ccccc2)cc1	2.9	-7.5	-6.9	26.1	3.6
CCNC(=O)N1CCc2c(cccc2-n2nnc(C(=O)N(C)Cc3ccco3)c2C)C1	-74.5	-8.5	-5.4	-5.0	36.7*
CCNc1cc(N2CCCC(CCC(=O)NC(C)c3ccccc3)C2)ncn1 (configuration not stated)	-54.9	-10.1	-32.9	-11.4	-271.2
Cc1cccc(OCC(=O)Nc2ccc3c(c2)Sc2ncccc2C(=O)N3C)c1	-32.4	-8.4	14.3	3.9	3.9
O=C(Nc1ccc(OCc2ccccc2)cc1)NC1Cc2ccccc2C1	17.7	-0.3	7.5	-4.1	7.8
